# Experimental data: ChEMBL document CHEMBL3988442, “University of Dundee, Small-Polar-MMV Screening Library” (2021)
# For some assays here: Entries with a potency or affinity are not part of this list.
# Key:
# Design in all cases: scale not given: direction of the effect not stated beside the values
# [1] = molecular target: Protein translocase subunit SecA (Escherichia coli (strain K12)) (UniProt P10408); assay: Assay to Identify E. coli SecA ATPase Inhibitors; type: functional; conditions: 30 µM
# [2] = molecular target: T1, Ubiquitin-activating enzyme e1, putative (Leishmania donovani (strain BPK282A1)) (UniProt E9BSI1); assay: Leishmania donovani Ubiquitin Activating Enzyme (LdE1); type: functional; conditions: 30 µM
# T1 sequence (whole entry): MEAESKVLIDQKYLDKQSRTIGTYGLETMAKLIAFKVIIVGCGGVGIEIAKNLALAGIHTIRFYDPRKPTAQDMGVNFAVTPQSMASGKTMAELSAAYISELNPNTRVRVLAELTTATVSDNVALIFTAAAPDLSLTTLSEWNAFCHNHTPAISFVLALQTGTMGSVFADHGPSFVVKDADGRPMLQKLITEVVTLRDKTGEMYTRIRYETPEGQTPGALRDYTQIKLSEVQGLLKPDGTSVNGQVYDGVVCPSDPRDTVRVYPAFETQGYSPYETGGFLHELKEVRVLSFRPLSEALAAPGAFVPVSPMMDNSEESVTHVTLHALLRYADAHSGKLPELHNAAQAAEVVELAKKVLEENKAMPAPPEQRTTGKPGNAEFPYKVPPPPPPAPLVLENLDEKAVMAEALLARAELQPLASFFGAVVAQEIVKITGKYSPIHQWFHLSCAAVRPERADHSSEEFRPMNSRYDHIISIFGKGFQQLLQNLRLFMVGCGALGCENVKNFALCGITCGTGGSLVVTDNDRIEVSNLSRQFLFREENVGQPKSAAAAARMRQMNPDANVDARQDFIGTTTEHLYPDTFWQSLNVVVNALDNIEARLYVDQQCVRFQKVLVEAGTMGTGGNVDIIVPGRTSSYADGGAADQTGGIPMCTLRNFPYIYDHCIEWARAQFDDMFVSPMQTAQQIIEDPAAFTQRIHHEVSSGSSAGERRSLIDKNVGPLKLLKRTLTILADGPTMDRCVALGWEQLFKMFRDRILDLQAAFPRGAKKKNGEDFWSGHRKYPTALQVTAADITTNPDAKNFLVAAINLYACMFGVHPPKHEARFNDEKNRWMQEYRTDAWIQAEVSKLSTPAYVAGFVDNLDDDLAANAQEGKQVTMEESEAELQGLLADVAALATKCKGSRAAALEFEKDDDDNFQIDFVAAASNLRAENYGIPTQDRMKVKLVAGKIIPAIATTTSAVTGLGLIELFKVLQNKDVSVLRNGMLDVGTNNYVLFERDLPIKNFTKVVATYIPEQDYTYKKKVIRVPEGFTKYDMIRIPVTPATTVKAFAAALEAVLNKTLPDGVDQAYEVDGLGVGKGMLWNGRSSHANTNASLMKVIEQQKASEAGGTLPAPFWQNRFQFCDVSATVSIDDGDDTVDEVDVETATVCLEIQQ
# [3] = molecular target: Sialic acid-binding Ig-like lectin 9 (Homo sapiens) (UniProt Q9Y336); assay: Hs-Siglec9 ALPHAscreen SOP 20170721; conditions: 10 µM
# Trypanosoma cruzi = assay: Trypanosoma cruzi phosphomannomutase and mannose-1-phosphate guanylyltransferase assay; type: functional; conditions: 10 µM
# [4] = molecular target: T2, Arginase-2, mitochondrial (Homo sapiens) (UniProt P78540); assay: in vitro enzyme assay to detect the production of urea directly proportional to the activity of Arginase II; type: functional; conditions: 33.3 µM; note: in the data most compounds retested in dose-response had high values
# T2 sequence (whole entry): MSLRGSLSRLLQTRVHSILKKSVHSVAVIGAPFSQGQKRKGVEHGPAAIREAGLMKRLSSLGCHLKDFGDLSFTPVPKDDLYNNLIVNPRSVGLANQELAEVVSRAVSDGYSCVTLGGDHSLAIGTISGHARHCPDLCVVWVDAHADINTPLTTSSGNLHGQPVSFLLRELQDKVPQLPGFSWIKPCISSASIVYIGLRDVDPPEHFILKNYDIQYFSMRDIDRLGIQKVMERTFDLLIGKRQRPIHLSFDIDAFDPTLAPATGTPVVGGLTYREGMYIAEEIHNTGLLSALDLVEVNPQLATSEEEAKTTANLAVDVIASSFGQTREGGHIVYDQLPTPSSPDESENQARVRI
# [5] = molecular target: T3, Proteasome subunit beta (Trypanosoma cruzi) (UniProt O96673); assay: Trypanosoma cruzi proteasome chymotrypsin-like activity (TcProtChymo) assay.; note: in the data most compounds retested in dose-response had high values; type: functional; conditions: 9.37 µM
# T3 sequence (whole entry): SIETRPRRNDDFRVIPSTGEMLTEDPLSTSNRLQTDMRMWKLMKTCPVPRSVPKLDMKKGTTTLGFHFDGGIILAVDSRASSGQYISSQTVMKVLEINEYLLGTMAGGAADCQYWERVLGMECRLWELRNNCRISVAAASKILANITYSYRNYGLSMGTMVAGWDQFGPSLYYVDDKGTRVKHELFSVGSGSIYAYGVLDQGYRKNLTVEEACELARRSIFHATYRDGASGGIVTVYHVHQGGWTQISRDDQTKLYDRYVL
# Homo sapiens = species: Homo sapiens; assay: To identify inhibition of the IFN signalling (Jak-Stat) pathway via expression of an eGFP reporter gene under the control of an IFN-stimulated response element (ISRE) containing MxA promoter.; type: functional; conditions: 30 µM
# [6] = molecular target: T4, Tyrosyl-tRNA synthetase, putative (Trypanosoma cruzi (strain CL Brener)) (UniProt Q4DSP6); assay: Trypanosoma cruzi tyrosyl tRNA synthetase (TcYRS) _High Tyrosine SOP; type: functional; conditions: 30 µM; note: in the data most compounds retested in dose-response had high values
# T4 sequence (whole entry): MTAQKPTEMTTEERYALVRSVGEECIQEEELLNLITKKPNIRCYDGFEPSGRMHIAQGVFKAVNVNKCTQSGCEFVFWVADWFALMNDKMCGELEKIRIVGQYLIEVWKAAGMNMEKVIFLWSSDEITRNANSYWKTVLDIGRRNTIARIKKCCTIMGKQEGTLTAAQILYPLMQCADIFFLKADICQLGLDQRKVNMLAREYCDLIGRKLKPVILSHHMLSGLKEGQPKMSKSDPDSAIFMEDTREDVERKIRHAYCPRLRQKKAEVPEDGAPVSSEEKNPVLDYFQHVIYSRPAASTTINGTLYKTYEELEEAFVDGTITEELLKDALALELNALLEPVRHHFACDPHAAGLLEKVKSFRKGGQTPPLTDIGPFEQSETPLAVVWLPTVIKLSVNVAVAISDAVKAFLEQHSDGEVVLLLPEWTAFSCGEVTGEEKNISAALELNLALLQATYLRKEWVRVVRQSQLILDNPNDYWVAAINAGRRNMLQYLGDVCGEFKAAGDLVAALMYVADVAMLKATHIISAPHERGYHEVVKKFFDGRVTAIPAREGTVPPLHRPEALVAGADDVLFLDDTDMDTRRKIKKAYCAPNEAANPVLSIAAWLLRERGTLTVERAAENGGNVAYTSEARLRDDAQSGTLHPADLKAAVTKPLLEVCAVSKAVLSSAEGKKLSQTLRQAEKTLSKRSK
# [7] = molecular target: T4, Tyrosyl-tRNA synthetase, putative (Trypanosoma cruzi (strain CL Brener)); assay: Trypanosoma cruzi tyrosyl tRNA synthetase (TcYRS) SOP; type: functional; conditions: 30 µM
# [8] = molecular target: Chromo domain-containing protein 1 (Saccharomyces cerevisiae (strain ATCC 204508 / S288c) (Baker's yeast)) (UniProt P32657); assay: ScCHD-1 Enzyme Inhibition Assay; type: functional; conditions: 30 µM; note: in the data most compounds retested in dose-response had high values
# Chain of Chromo domain-containing protein 1 (Saccharomyces cerevisiae (strain ATCC 204508 / S288c) (Baker's yeast)) (P32657 whole entry, the tested form may be a part): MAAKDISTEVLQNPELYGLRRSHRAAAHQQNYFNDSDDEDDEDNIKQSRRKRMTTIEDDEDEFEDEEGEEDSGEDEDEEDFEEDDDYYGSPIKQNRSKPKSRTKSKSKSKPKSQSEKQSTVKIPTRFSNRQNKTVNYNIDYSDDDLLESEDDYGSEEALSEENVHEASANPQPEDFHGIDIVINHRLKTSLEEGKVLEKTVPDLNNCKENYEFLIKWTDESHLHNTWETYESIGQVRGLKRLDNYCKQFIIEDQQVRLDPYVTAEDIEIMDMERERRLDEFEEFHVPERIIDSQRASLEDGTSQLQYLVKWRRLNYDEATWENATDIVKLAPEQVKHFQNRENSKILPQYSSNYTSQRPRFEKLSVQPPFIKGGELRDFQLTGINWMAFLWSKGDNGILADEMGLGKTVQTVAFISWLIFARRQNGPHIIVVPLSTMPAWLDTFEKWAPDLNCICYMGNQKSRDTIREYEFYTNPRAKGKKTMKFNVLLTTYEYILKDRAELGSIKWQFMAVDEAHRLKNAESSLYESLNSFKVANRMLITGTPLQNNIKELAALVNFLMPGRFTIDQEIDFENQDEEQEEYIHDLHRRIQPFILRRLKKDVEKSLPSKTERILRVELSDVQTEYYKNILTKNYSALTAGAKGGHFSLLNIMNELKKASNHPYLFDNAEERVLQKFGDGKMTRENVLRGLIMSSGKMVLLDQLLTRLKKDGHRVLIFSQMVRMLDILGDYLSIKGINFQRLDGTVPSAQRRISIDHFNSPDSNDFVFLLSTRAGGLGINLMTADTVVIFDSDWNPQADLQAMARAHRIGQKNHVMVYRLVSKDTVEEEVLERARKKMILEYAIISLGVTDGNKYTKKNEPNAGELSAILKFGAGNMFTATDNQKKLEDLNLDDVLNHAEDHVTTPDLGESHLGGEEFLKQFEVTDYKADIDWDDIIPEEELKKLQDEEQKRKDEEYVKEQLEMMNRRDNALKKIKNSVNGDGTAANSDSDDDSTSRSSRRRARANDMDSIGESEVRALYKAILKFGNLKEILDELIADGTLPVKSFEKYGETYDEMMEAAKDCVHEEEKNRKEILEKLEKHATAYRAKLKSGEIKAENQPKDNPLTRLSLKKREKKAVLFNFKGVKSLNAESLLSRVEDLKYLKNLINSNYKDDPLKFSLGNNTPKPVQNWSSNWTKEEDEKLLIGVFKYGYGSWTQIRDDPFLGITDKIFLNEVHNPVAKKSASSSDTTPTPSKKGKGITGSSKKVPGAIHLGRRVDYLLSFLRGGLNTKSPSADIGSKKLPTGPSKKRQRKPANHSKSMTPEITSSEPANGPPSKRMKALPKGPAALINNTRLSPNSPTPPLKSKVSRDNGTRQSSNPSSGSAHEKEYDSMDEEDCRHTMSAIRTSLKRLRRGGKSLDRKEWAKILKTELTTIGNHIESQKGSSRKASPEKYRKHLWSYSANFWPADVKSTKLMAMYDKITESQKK
# Chain of Sialic acid-binding Ig-like lectin 9 (Homo sapiens) (Q9Y336 whole entry): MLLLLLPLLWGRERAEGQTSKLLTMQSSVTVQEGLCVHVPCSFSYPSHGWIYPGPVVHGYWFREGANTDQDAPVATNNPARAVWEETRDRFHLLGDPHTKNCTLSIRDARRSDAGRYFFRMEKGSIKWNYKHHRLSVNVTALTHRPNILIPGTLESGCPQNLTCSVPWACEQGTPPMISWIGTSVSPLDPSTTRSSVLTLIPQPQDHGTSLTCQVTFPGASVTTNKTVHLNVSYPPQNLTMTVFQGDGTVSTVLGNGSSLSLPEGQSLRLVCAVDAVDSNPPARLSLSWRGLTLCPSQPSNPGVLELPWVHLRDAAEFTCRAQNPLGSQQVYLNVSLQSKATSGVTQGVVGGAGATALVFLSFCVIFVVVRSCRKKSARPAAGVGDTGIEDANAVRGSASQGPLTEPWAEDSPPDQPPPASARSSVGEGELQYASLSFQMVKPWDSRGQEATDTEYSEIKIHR
# Chain of Protein translocase subunit SecA (Escherichia coli (strain K12)) (P10408 whole entry): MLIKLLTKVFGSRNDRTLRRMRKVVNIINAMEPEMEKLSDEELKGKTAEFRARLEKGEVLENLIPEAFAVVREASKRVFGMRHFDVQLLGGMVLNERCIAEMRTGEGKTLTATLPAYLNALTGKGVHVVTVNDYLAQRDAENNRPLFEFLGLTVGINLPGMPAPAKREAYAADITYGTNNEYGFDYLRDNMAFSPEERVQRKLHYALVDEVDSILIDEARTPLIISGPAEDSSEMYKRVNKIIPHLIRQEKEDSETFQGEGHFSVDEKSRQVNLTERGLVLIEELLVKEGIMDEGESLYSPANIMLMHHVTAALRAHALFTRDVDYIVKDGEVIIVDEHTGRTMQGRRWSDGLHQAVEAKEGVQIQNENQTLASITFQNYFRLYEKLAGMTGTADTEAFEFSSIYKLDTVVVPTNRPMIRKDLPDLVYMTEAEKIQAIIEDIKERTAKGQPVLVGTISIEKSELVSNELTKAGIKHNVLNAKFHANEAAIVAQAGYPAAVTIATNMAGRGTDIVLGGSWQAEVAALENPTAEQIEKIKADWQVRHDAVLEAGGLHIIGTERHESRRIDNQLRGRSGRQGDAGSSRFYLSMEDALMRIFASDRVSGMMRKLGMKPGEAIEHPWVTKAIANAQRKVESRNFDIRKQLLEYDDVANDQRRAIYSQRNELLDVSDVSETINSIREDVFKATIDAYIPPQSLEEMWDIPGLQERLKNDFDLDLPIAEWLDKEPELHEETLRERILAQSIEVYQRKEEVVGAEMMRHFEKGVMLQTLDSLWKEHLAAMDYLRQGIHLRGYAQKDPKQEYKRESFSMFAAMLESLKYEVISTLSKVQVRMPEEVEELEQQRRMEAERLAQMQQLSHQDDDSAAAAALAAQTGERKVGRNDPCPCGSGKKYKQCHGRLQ
SMILES,Percent Effect [1],Percent Effect [2],Percent Effect [3],Percent Effect (Trypanosoma cruzi),Percent Effect [4],Percent Effect [5],Percent Effect (Homo sapiens),Percent Effect [6],Percent Effect [7],Percent Effect [8]
CC(C)c1cc(C(=O)N(C)Cc2cccc3ncccc23)n(C)n1,-3.2%,12%,13.8%,0.986%,-1.77%,13.1%,36.7%,3.17%,12.5%,-26%
Cc1nc(CN2CCC3(CC2)NC(=O)CC3c2ccccc2)cs1 (stereo not given),-3.5%,-1.3%,-0.193%,0.375%,-0.913%,9.19%,4.58%,8.7%,12.5%,-9.48%
Cc1ccc(NC(=O)N2C[C@H]3CC[C@@H]2CN(Cc2cscn2)C3)cc1,-8.89%,2.7%,16.7%,2.42%,5.25%,4.45%,0.0605%,6.92%,12.2%,0.126%
COc1cc(N2CCCC(c3nccn3CCN(C)C)C2)nc(N)n1 (stereo not given),-9.14%,2.7%,4.84%,3.59%,4.54%,4.62%,5.13%,7.98%,17.1%,11.6%
CC(C)(C)c1n[nH]c(C2CN(C(=O)CCC3CC3)CCO2)n1 (stereo not given),-3.72%,5.13%,-3.95%,9.86%,-1.23%,5.38%,-22.9%,3.35%,13.2%,-2.58%
O=C(Nc1cccc(N2CCCC2)c1)C1CCCN1c1nccs1 (stereo not given),-2.06%,-15.4%,6.8%,8.92%,-1.23%,1.79%,-2.5%,8.13%,-1.21%,-2.52%
CCn1nc2c(cc1=O)CN(CC(=O)Nc1nc(C)c(C)s1)CC2,-0.874%,0%,5.55%,-9.7%,1.84%,13.3%,14.5%,4.9%,9.41%,-8.07%
O=C1CC2(CCN(Cc3ccoc3)C2)CN1c1ccc2c(c1)OCO2 (stereo not given),-7.31%,1.3%,-0.448%,1.85%,0.81%,4.68%,4.43%,7.89%,10.3%,-0.51%
CN(C)CC(=O)N1CCC2(CCN(Cc3ccccn3)C2=O)C1 (stereo not given),-3.33%,-1.3%,-3.23%,-2.63%,-4.45%,12.6%,-1.64%,1.58%,7.69%,-2.1%
CCCn1nc2c(cc1=O)CN(CC(=O)Nc1ccncc1)CC2,-3.45%,10.4%,6.89%,-3.17%,2.25%,17.2%,3.95%,3.92%,11.8%,-14.2%
CC(C)N1CCCC2(CCN(C(=O)CCCn3ccnc3)C2)C1=O (stereo not given),-6.84%,2.7%,0.678%,-2.62%,-1.75%,13.4%,-5.32%,4.79%,12.2%,-0.546%
COCCN1CCCC12CCN(C(=O)CC1CCCC1)CC2,-1.94%,-3.9%,0.315%,2.44%,0%,-0.0858%,16.7%,5.8%,12.5%,-2.58%
O=C(CN1CCCC(c2ccc(C(=O)O)cc2)C1)NC1CC1 (stereo not given),-9.44%,5.41%,8.6%,7.08%,8.04%,1.2%,-14.3%,6.92%,12.2%,-1.84%
O=C(NCc1cc[nH]n1)NCC(c1ccc(F)cc1)N1CCOCC1 (stereo not given),-1.44%,23.1%,-10.9%,4.79%,2.87%,7.93%,8.57%,4.31%,20.5%,-7.47%
CCc1cc(C(=O)N2CCCC2c2nc(C)c(F)c(O)n2)on1 (stereo not given),1.86%,17.3%,-9.03%,0.197%,-3.54%,16.1%,26.2%,3.17%,10%,-19.6%
Cc1cn2c(n1)CCC(NC(=O)c1c[nH]c(C)n1)C2 (stereo not given),-6.87%,-10.7%,1.48%,3.61%,0%,10.9%,17.2%,3.68%,7.69%,-13.6%
C[C@]1(O)CCN(Cc2cncs2)C[C@@H]1Oc1cccc(F)c1,0.894%,4%,6.06%,-4.93%,3.1%,-1.64%,14.1%,1.06%,2.5%,-19.6%
CCc1ccc(NC(=O)C2OC(c3cccs3)=NN2C(C)=O)cc1 (stereo not given),-5.81%,12%,-5.11%,3.94%,-0.443%,19.2%,14.4%,1.06%,10%,-26.1%
CCOc1ccc(Cl)c(C(=O)N(C)C)n1,-2.43%,15.4%,-11.2%,-3.66%,2.05%,14.2%,30.8%,4.31%,13.2%,-2.78%
O=C(CCN1CCCN(c2nccs2)CC1)NCC1CCCCC1,-2.39%,5.33%,1.99%,-3.61%,0%,9.41%,3.1%,6.84%,7.69%,-5.72%
